Records with an inconclusive call do not appear. Values without a mark were called inactive. Active and inactive are the calls of the source. Calls come from the whole dose curve; as a rule, active = well fitted inhibition curve with a large enough effect; inconclusive = small, poorly fitted or top-dose-only effect; inactive = flat fitted curve, though single readings scatter.
% is set by controls: 0 for no effect and ±100 for the full control effect.

For this experiment, the system named is CRL-7250. Description: Cytotoxic Profiling of Annotated Libraries Using Quantitative High-Throughput Screening (AID 1296008). Note: nearly all actives have a fitted effect of over 60% in size. As to conditions: Five cell lines viability, CellTiter-Glo ATP luminescence, 48-72 h; max response: hits give low values. The method, boiled down: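 Cytotoxicity was measured as CellTiter-Glo ATP luminescence, read after 10 min at room temperature. Compound treatment of the cells lasted 48 or 72 hr at 37 degrees Celsius in a qHTS format.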
Regarding `OCC1OC(Oc2cc(O)cc(/C=C/c3ccc(OC4OC(CO)C(O)C(O)C4O)cc3O)c2)C(O)C(O)C1O` (stereo unspecified), the result was inactive. For `C[C@@H]1O[C@@H](O[C@H]2[C@H](O[C@H]3[C@H](O[C@H]4CC[C@@]5(C)C(CC[C@]6(C)C5CC=C5[C@@H]7CC(C)(C)CC(=O)[C@]7(C)CC[C@]56C)[C@@]4(C)CO)O[C@H](C(=O)O)[C@@H](O)[C@@H]3O)O[C@H](CO)[C@H](O)[C@@H]2O)[C@H](O)[C@H](O)[C@H]1O` (stereo partly specified), the max response was -2.01%. Regarding `CC(O)C/C=C/C=C/C(=O)OC1C=C2COC(=O)C2(O)C2(C)CCCC(C)(C)C12` (stereo unspecified), the compound was called inactive.

Take `C[C@@H]1O[C@@H](O[C@H]2[C@H](O)[C@@H](O[C@@H]3O[C@H](CO)[C@H](O)[C@H](O)[C@H]3O)[C@H](O[C@H]3CC[C@@]4(C)C(CC[C@]5(C)C4CC=C4[C@@H]6CC(C)(C)CC[C@]6(C(=O)O[C@@H]6O[C@H](CO)[C@@H](O)[C@H](O)[C@H]6O)CC[C@]45C)C3(C)C)O[C@@H]2C(=O)O)[C@H](O)[C@H](O)[C@H]1O` (stereo partly specified): the max response is -0.719%. On the same count and under the same terms, in the case of `COc1ccnc(CCc2nc3ncccc3[nH]2)c1` it was -4.02%; in that of `CC(=O)O[C@@H]1[C@H](O[C@@H]2OC[C@](O)(CO)[C@H]2O)[C@@H](O[C@@H]2O[C@@H](C)[C@H](O)[C@@H](O[C@@H]3O[C@H](CO)[C@@H](O)[C@H](O)[C@H]3O)[C@H]2O)[C@H](OC(=O)[C@]23CCC(C)(C)C[C@H]2C2=CCC4[C@@]5(C)C[C@H](O)[C@H](O[C@@H]6O[C@H](C(=O)O)[C@@H](O)[C@H](O)[C@H]6O)[C@@](C)(C(=O)O)C5CC[C@@]4(C)[C@]2(C)CC3)O[C@@H]1C` (stereo partly specified), -6.6%.

Source of the values: PubChem BioAssay (NCATS).
